Where a name gives a salt, the structure may show the parent alone. Unmarked numbers belong to inactive results.
Tested on: Plasmodium falciparum NF54/iGP1_RE9H ulg8 stage V gametocytes
Test: gametocyte viability (luciferase signal relative to DMSO control) (% of DMSO control); higher = less gametocytocidal activity, active = 50 or less
Settings: exposure time: 72 h
In short: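 Gametocyte viability is reported relative to the average of DMSO vehicle wells on the same plate. The assay used day-12 stage V NF54/iGP1_RE9Hulg8 gametocytes at ~2.5% gametocytemia and 3% hematocrit, in 0.5% Albumax II medium, added to 96-well plates of compounds spotted in nanolitre volumes for final 10 µM or 1 µM, one well each. After 72 h at 37 °C, 90 µl was mixed with 10 µl D-luciferin (30 mg/ml), and luminescence was recorded with an IVIS Lumina II.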

## Cc1cc(Nc2nc(N[C@@H](C)c3ncc(F)cn3)ncc2Cl)[nH]n1
concentration: 1 µM
  gametocyte viability: 97.5
concentration: 10 µM
  gametocyte viability: 95.5

## C=CC(=O)Nc1cccc(Sc2nc(Nc3ccc(N4CCN(C)CC4)cc3)ncc2Cl)c1
concentration: 1 µM
  gametocyte viability: 87.2
concentration: 10 µM
  gametocyte viability: 72.7

## C=CC(=O)Nc1cc2c(Nc3ccc(F)c(Cl)c3)ncnc2cc1OCCCN1CCOCC1 [CI-1033 (Canertinib)]
concentration: 1 µM
  gametocyte viability: 97.8
concentration: 10 µM
  gametocyte viability: 100

## CNC(=O)c1cc(Oc2ccc(NC(=O)Nc3ccc(Cl)c(C(F)(F)F)c3)c(F)c2)ccn1 [Regorafenib (BAY 73-4506)]
concentration: 1 µM
  gametocyte viability: 95.1
concentration: 10 µM
  gametocyte viability: 99.1

## CN(C)CCCn1cc(C2=C(c3c[nH]c4ccccc34)C(=O)NC2=O)c2ccccc21
concentration: 1 µM
  gametocyte viability: 92.7
concentration: 10 µM
  gametocyte viability: 115

## COc1cc2nccc(Oc3ccc(NC(=O)Nc4cc(C)on4)c(Cl)c3)c2cc1OC [Tivozanib (AV-951)]
concentration: 1 µM
  gametocyte viability: 94
concentration: 10 µM
  gametocyte viability: 99.8

## N#CC(=C(/N)Sc1ccccc1N)/C(C#N)=C(/N)Sc1ccccc1N
concentration: 1 µM
  gametocyte viability: 100
concentration: 10 µM
  gametocyte viability: 103

## CN1CC[C@H](c2c(O)cc(O)c3c(=O)cc(-c4ccccc4Cl)oc23)[C@H](O)C1 [Flavopiridol hydrochloride]
concentration: 1 µM
  gametocyte viability: 106
concentration: 10 µM
  gametocyte viability: 111

## COc1cc2ncnc(Nc3cccc(Cl)c3)c2cc1OC
concentration: 1 µM
  gametocyte viability: 109
concentration: 10 µM
  gametocyte viability: 104

## COc1cc(OC)c(/C=C/S(=O)(=O)Cc2ccc(OC)c(NCC(=O)O)c2)c(OC)c1
concentration: 1 µM
  gametocyte viability: 93.4
concentration: 10 µM
  gametocyte viability: 101

## FC(F)c1nc2ccccc2n1-c1nc(N2CCOCC2)nc(N2CCOCC2)n1
concentration: 1 µM
  gametocyte viability: 98.5
concentration: 10 µM
  gametocyte viability: 108

## N#CC(C#N)=C(N)/C(C#N)=C/c1cc(O)c(O)c(O)c1
concentration: 1 µM
  gametocyte viability: 110
concentration: 10 µM
  gametocyte viability: 113

## COc1cc2c(Nc3ccc(NC(=O)c4ccccc4)cc3)ncnc2cc1OCCCN1CCOCC1
concentration: 1 µM
  gametocyte viability: 92.3
concentration: 10 µM
  gametocyte viability: 92.5

## Cc1cc(Nc2cc(N3CCN(C)CC3)nc(Sc3ccc(NC(=O)C4CC4)cc3)n2)n[nH]1 [VX-680 (MK-0457, Tozasertib)]
concentration: 1 µM
  gametocyte viability: 97.5
concentration: 10 µM
  gametocyte viability: 84.3

## CNC(=O)c1ccccc1Sc1ccc2c(/C=C/c3ccccn3)n[nH]c2c1 [Axitinib]
concentration: 1 µM
  gametocyte viability: 103
concentration: 10 µM
  gametocyte viability: 98.8

## Cc1ccc(NC(=O)c2ccc(CN3CCN(C)CC3)cc2)cc1Nc1nc(-c2cccnc2)cs1 [Masitinib (AB1010)]
concentration: 1 µM
  gametocyte viability: 104
concentration: 10 µM
  gametocyte viability: 80.3

## CCOc1cc2ncc(C#N)c(Nc3ccc(OCc4ccccn4)c(Cl)c3)c2cc1NC(=O)/C=C/CN(C)C [Neratinib (HKI-272)]
concentration: 1 µM
  gametocyte viability: 103
concentration: 10 µM
  gametocyte viability: 104

## Nc1nc2ncnc-2c[nH]1 [2-Aminopurine]
concentration: 1 µM
  gametocyte viability: 97.6
concentration: 10 µM
  gametocyte viability: 103

## CC(C)CC(=O)Nc1n[nH]c2c1CN(C(=O)C1CCN(C)CC1)C2(C)C
concentration: 1 µM
  gametocyte viability: 96.4
concentration: 10 µM
  gametocyte viability: 110

## NC(N)=NCCNS(=O)(=O)c1cccc2cnccc12
concentration: 1 µM
  gametocyte viability: 107
concentration: 10 µM
  gametocyte viability: 107

## Cc1cc(C(=O)NOCCO)c(Nc2ccc(I)cc2F)n(C)c1=O
concentration: 1 µM
  gametocyte viability: 90.8
concentration: 10 µM
  gametocyte viability: 92.8

## COc1cc(Nc2ncc(F)c(Nc3ccc4c(n3)N(COP(=O)(O)O)C(=O)C(C)(C)O4)n2)cc(OC)c1OC
concentration: 1 µM
  gametocyte viability: 95.1
concentration: 10 µM
  gametocyte viability: 101

## NCCNS(=O)(=O)c1cccc2cnccc12
concentration: 1 µM
  gametocyte viability: 105
concentration: 10 µM
  gametocyte viability: 107

## CN(c1ncccc1CNc1nc(Nc2ccc3c(c2)CC(=O)N3)ncc1C(F)(F)F)S(C)(=O)=O
concentration: 1 µM
  gametocyte viability: 117
concentration: 10 µM
  gametocyte viability: 112

## CO[C@H]1C[C@@H]2CC[C@@H](C)[C@@](O)(O2)C(=O)C(=O)N2CCCC[C@H]2C(=O)O[C@H]([C@H](C)C[C@@H]2CC[C@@H](OC(=O)C(C)(CO)CO)[C@H](OC)C2)CC(=O)[C@H](C)/C=C(\C)[C@@H](O)[C@@H](OC)C(=O)[C@H](C)C[C@H](C)/C=C/C=C/C=C/1C [Temsirolimus (Torisel)]
concentration: 1 µM
  gametocyte viability: 93.9
concentration: 10 µM
  gametocyte viability: 88.4

## Cc1ccc(NC(=O)c2ccc(CN3CCN(C)CC3)cc2)cc1Nc1nccc(-c2cccnc2)n1 [Imatinib (Gleevec)]
concentration: 1 µM
  gametocyte viability: 104
concentration: 10 µM
  gametocyte viability: 110

## O=P(O)(O)C(O)c1ccc2ccccc2c1 (stereo not given) [Hydroxy-2-naphthalenylmethylphosphonic acid]
concentration: 1 µM
  gametocyte viability: 95.7
concentration: 10 µM
  gametocyte viability: 90.5

## COC(=O)Nc1ccc(-c2nc(N3CCOCC3)c3cnn(C4CCN(Cc5cccnc5)CC4)c3n2)cc1
concentration: 1 µM
  gametocyte viability: 115
concentration: 10 µM
  gametocyte viability: 117

## COc1cc2/c(=N/c3ccc(Br)cc3F)nc[nH]c2cc1OCC1CCN(C)CC1 [Vandetanib (Zactima)]
concentration: 1 µM
  gametocyte viability: 88.8
concentration: 10 µM
  gametocyte viability: 108

## Cn1cc(-c2ccc3nnc(C(F)(F)c4ccc5ncccc5c4)n3n2)cn1
concentration: 1 µM
  gametocyte viability: 98.2
concentration: 10 µM
  gametocyte viability: 118
